Assay outcomes (PubChem BioAssay)
Hits are enriched below; roughly 3.3% of the tested compounds scored in any of these assays.
Tb PYK inh = blocks Trypanosoma brucei pyruvate kinase; Q57TT1; TbPYK enzyme, Kinase-Glo Plus ATP luminescence, 45 min; Potency, µM (titrated, usually from 76.8 µM), without a hit: at the top dose activity, negative = inhibition, hits mostly inhibitors; 0.12% of 410,000 active; AID 624173; note: % is set by controls: 0 for no effect and ±100 for the full control effect; nearly all actives have a fitted effect of over 50% in size
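Activity of T. brucei pyruvate kinase was followed by Kinase-Glo Plus luminescence after the enzyme reacted 45 min at room temperature with 130 uM ADP (final) and substrate. Test compounds were added before ADP at multiple concentrations.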
SARS PLpro yeast = blocks SARS-CoV papain-like protease in a yeast assay | AID 485353 | Potency, µM (top dose mostly 32.9 µM), for the others: at the top dose activity, positive = growth rescue, hits mostly activators | S. cerevisiae expressing SARS-CoV PLpro, growth rescue | 0.19% of 330,000 active; calls by dose curve; note: 0% is about no effect; nearly all actives have a fitted effect of over 55% in size
RE007 growth inh = less growth of the S. pombe RE007 Vpr strain | S. pombe RE007 Vpr strain, BacTiter-Glo ATP luminescence, 24 h | Potency, µM (titrated, usually from 92.2 µM), inactives show top-dose activity change, negative = less growth, actives largely listed as inhibitors | 0.21% of 360,000 active; active = well fitted falling curve with a large enough effect; inconclusive = small, poorly fitted or top-dose-only effect; inactive = no such curve, though single readings can be large or run the other way; note: % is set by controls: 0 for no effect and ±100 for the full control effect; nearly all actives have a fitted effect of over 50% in size
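Fission yeast strain RE007, carrying one chromosomally integrated HIV-1 vpr copy, was seeded at OD 0.01 in PMG+AL medium with 23 nL pinned compound. After 24 h at 30 °C and 99% humidity, viability was read by BacTiter-Glo luminescence.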
Sm TGR inh = inhibitors of Schistosoma mansoni thioredoxin glutathione reductase; purified TGR, DTNB reduction, TNB absorbance 405 nm; Potency, µM (top dose mostly 114 µM), without a hit: top-dose activity change, negative = inhibition, most hits filed as inhibitors; 3% of 360,000 active; note: % is set by controls: 0 for no effect and ±100 for the full control effect; nearly all actives have a fitted effect of over 60% in size
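TGR 20 nM + NADPH 100 uM (dispensed conc.), cpd preinc 15 min RT; start with NADPH (500 uM addition) then DTNB (15 mM addition). Kinetic TNB absorbance, 405 nm filter. Four-parameter Hill fit across titration.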
AmpC detergent = blocks E. coli AmpC beta-lactamase in detergent assay. 0.041% of 370,000 active. P00811. AID 485294. AmpC hydrolysis of nitrocefin, absorbance 480 nm, 0.01% Triton. Potency, µM (series often up to 114 µM), for the others: at the highest dose activity change, negative = inhibition, most hits filed as inhibitors;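 note: 0% = no-compound wells and -100% = no-enzyme wells; nearly all actives have a fitted effect of over 25% in size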
Target sequence (P00811 whole entry, looked up): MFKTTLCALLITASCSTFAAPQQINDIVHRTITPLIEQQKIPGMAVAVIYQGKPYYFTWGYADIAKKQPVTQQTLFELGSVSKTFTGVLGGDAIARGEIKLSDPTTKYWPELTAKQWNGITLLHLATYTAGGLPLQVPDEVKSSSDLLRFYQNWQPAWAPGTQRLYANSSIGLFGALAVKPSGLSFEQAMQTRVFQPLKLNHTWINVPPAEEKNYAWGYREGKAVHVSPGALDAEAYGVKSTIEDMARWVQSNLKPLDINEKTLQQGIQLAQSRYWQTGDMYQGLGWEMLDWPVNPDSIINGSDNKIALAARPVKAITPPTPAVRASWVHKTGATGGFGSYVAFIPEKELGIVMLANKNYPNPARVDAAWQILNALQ
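20 mM phosphate pH 7.0 + 0.01% (detergent screen) or 0.0001% Triton X-100; 5.3 nM AmpC reagent; cpd preinc 15 min RT; nitrocefin (800 uM stock) to start; A480 q20 s × 4 min; Activity was normalised to no-enzyme and no-compound control wells.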
AmpC inh no detg = inhibitors of E. coli AmpC beta-lactamase without detergent; P00811; AmpC nitrocefin hydrolysis, absorbance 480 nm, 0.0001% Triton; Potency, µM (titrated, usually from 57.1 µM), for inactives: at the top dose activity change, negative = inhibition, actives largely listed as inhibitors; 0.52% of 330,000 active; AID 485341;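 note: plate controls were no compound for no effect and no enzyme for full effect; nearly all actives have a fitted effect of over 20% in size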
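AmpC (5.3 nM in the dispensed reagent) in 20 mM phosphate pH 7.0 with 0.01% (detergent screen) or 0.0001% Triton X-100 was preincubated with compounds for 15 min at room temperature. Nitrocefin was then added from an 800 uM solution, and hydrolysis was followed at 480 nm.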
* hit, by the source's call; ? = inconclusive; . = not tested or not shown; [ ] = remark or other dose. Unless noted, calls come from the whole dose curve; as a rule, active = well fitted curve in the direction sought with a large enough effect; inconclusive = small, poorly fitted or top-dose-only effect, or another doubt; inactive = no such curve, though single readings can be large; an effect the other way counts as inactive or inconclusive. Potency is the fitted concentration of half-maximal effect.

SMILES	Tb PYK inh	SARS PLpro yeast	RE007 growth inh	Sm TGR inh	AmpC detergent	AmpC inh no detg
CN(C)c1ccc(N=Cc2ccco2)cc1	-16%	-6%	?	32µM*	-5%	31%
Cc1nn(C(=O)COc2ccccc2Br)c(C)c1Sc1ccccc1	3%	.	.	0%	-7%	.
COc1ccc(C(CC(=O)Nc2cc(Cl)c(OC)cc2OC)N2Cc3ccccc3C2=O)cc1 (stereo not given)	4%	.	.	-2%	-7%	.
CCC(=O)Nc1cccc(NC(=S)NC(=O)c2ccccc2)c1	5%	1%	-3%	45µM*	-12%	-28%
CCOC(=O)c1c(-n2c(C)cc(/C=C3/C(=O)NC(=O)N(CC)C3=O)c2C)sc2c1CCCC2	-6%	.	2%	.	.	.
Cc1c(NC(=O)C(C)Sc2ccccc2)c(=O)n(-c2ccccc2)n1C (stereo not given)	-8%	-7%	6%	0%	-2%	-4%
COC(=O)c1c(C)oc(C)c1S(=O)(=O)N(C)C1CCCCC1	-1%	-1%	-6%	45µM*	2%	10%
Cc1ccc(C(=O)n2nc(-c3ccco3)nc2N)cc1	-2%	0%	2%	?	-14%	-15%
CCCCOc1ccc(C(=O)Nc2cc(-c3cn4cccnc4n3)ccc2OC)cc1	-3%	.	.	0%	-1%	.
CCOc1cccc2c1OC(c1cc(OC)c(OC)c(OC)c1)N1N=C(c3ccc(C)o3)CC21 (stereo not given)	-9%	-21%	?	45µM*	-3%	-22%
COc1ccc(NC(=O)CSc2nc3c(c(=O)n2-c2ccccc2OC)SCC3)cc1	-1%	5%	3%	5%	-11%	35µM*
CC(C)c1ccc(CNc2nc(-c3ccco3)nn2S(=O)(=O)c2ccc3ccccc3c2)cc1	0%	.	.	-7%	-1%	.
CCN(CC)c1ccc(/C=N/NC(=O)C(O)(c2ccccc2)c2ccccc2)o1	.	-1%	.	14µM*	-2%	-23%
CCCCC(=O)c1c(O)c2ccccc2oc1=O	4%	-32%	?	-12%	-8%	-18%
N#C/C(=C(/O)CCl)c1nc2ccccc2[nH]1	-6%	-2%	-21%	25µM*	1%	-18%
COC(=O)N1C(=O)[C@](c2ccc(Cl)cc2)(C(C)C)N1C(=O)OC	-7%	-7%	-5%	10µM*	-20%	37%
CCN(Cc1ccccc1)S(=O)(=O)c1cc(Br)cc2c1N(C(=O)C1CC1)CC2	-1%	.	.	4%	4%	.
Nc1c(C(=O)Nc2ccc(Br)cc2)sc2nc(-c3ccco3)ccc12	0%	-20%	10%	0.79µM*	-4%	-52%
Cc1nc(SCC(=O)NC(=O)NCc2ccco2)nc(C)c1C	-20%	2%	34%	40µM*	?	-34%
CCC(C(=O)NCc1ccccc1Cl)n1c(=O)c2cccn2c2ccccc21 (stereo not given)	0%	.	.	-11%	-2%	.
O=C(Nc1ccc(Cl)cc1)Nc1ccc(Cl)c(C(F)(F)F)c1	-5%	.	.	.	.	.
Cc1cc(O)c(C(=O)/C=C/c2cccc([N+](=O)[O-])c2)c(=O)o1	-1%	2%	-3%	0%	1%	14µM*
